# Calls of active or inactive are those of the source. No rule for the calls is given here.
# Target: Pantothenate synthetase (Mycobacterium tuberculosis (strain ATCC 25618 / H37Rv)) (UniProt P9WIL5)
# Assay: Recombinant Mtb pantothenate synthetase (PanC) inhibitors, coupled enzyme, confirmatory (AID 375);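 also: 0% = full reaction with vehicle and 100% = no enzyme background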
# Conditions: coupled enzyme assay; at 10 µM, hits give high values
# Pantothenate synthetase (Mycobacterium tuberculosis (strain ATCC 25618 / H37Rv)), sequence (P9WIL5 whole entry, looked up): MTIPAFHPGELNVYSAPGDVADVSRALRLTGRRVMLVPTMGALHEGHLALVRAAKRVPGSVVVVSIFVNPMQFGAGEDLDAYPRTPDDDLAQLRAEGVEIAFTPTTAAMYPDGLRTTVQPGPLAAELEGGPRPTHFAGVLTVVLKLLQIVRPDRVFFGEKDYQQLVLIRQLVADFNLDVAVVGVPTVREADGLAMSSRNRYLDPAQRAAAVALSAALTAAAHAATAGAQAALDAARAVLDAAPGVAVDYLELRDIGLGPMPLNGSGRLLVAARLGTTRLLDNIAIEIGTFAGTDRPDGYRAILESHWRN
row,SMILES,inhibition
1,Cc1ccc(S(=O)(=O)N2CCN(S(C)(=O)=O)C2c2ccccc2)cc1 (stereo not given),0% (inactive)
2,COc1ccccc1C(=O)Nc1ccc(S(=O)(=O)N2CCOCC2)cc1,6% (inactive)
3,CC1(C)Cc2noc(N)c2C(C)(C)N1OC(=O)c1ccccc1,0% (inactive)
4,COc1ccc(CCNC(=O)C2(C)CCC(=O)N2Cc2ccc3c(c2)OCO3)cc1OC (stereo not given),1% (inactive)
5,COc1ccc(C(=O)Nn2c(SCC(=O)NCC3CCCO3)nc3ccccc3c2=O)cc1 (stereo not given),2% (inactive)
6,Cc1cc(C(=O)NCCN2CCN(c3cccc(Cl)c3)CC2)n(-c2ccccc2)n1,0% (inactive)
7,O=S(=O)(c1cccc2cnccc12)N1CCCNCC1,3% (inactive)
8,Cn1c(=O)n(Cc2ccc(F)cc2)c(=O)c2c1nc1n2CCCN1Cc1ccccc1,0% (inactive)
9,Cc1ccc(-n2nnnc2SCC(=O)N2CCN(C(=O)c3ccco3)CC2)c(C)c1,0% (inactive)
10,COC(=O)c1ccc2c(c1)nc(C)n2CCO,0% (inactive)
11,O=C(NCc1n[nH]c(=S)n1-c1ccc(F)cc1)c1ccco1,0% (inactive)
12,CCc1cccc(NS(=O)(=O)c2c(C)n[nH]c2C)c1,0% (inactive)
13,COc1ccc(Cl)cc1-c1n[nH]c(=S)o1,0% (inactive)
14,COc1ccc(C(=O)N2CCN(S(=O)(=O)c3cc(Cl)ccc3OC)CC2)cc1,5% (inactive)
15,O=S(=O)(c1ccccc1)c1nc(-c2cccs2)oc1NCC1CCCO1 (stereo not given),3% (inactive)
16,CC1CCc2c(sc3c2C2=NS(=O)(=O)CCN2C=N3)C1 (stereo not given),2% (inactive)
17,O=C(NCc1ccccc1)c1cc(-c2ccco2)on1,0% (inactive)
18,COc1ccc(C(=O)CSc2nnc(-c3ccc(C)cc3)o2)cc1,1% (inactive)
19,CC(=O)Nc1ccc(Cl)c(C(N)=O)c1,2% (inactive)
20,CCOC(=O)c1cccc(NC(=O)CSc2nnc(-c3cccnc3)n2C)c1,7% (inactive)

row,SMILES,inhibition
1,Cc1cc(NC(=O)c2ccccc2)ncc1NC(=O)c1ccco1,0% (inactive)
2,CCCCP(=O)(CCCC)c1ccccc1C(=O)O,3% (inactive)
3,COc1ccc(OC)c(NC(=O)CS(=O)(=O)Cc2nc(-c3ccccc3C)oc2C)c1,0% (inactive)
4,CC1CN(c2nc3ccccc3nc2C(C#N)C(=O)OC2CCCCC2)CC(C)O1 (stereo not given),2% (inactive)
5,c1ccc(-c2nc3nonc3c3nc4ccccc4n23)cc1,2% (inactive)
6,COc1ccc(Cl)cc1NC(=O)COc1cccc(-n2cnnn2)c1,0% (inactive)
7,Cc1[nH]c2ccccc2c(=O)c1CN(C)Cc1ccccc1,6% (inactive)
8,COCCSc1ccccc1C(=O)Nc1cc(C)on1,5% (inactive)
9,O=C(Nc1ccc(OC(=O)c2ccco2)cc1)c1ccco1,7% (inactive)
10,Cc1ccc(-c2noc(CCC(=O)NC3CCCc4ccccc43)n2)cc1 (stereo not given),2% (inactive)
11,CC(C)(C)NC(=O)CN(C(=O)C1CSC(=O)C1)c1ccc2c(c1)OCCO2 (stereo not given),0% (inactive)
12,CCCn1c(=O)c2[nH]c(C3CCCC3)nc2n(CCC)c1=O,7% (inactive)
13,O=C(NC1CCS(=O)(=O)C1)N1CCCCC1 (stereo not given),7% (inactive)
14,COC(=O)c1[nH]c2ccc(C)cc2c1NC(=O)CN1CCN(C(=O)c2ccccc2)CC1,4% (inactive)
15,CCc1ccccc1NC(=O)CSc1nc2n[nH]c(C)c2c(=N)n1-c1ccc(OC)cc1,0% (inactive)
16,CCCc1cc(C(=O)Nc2ccccc2C(=O)OC)no1,0% (inactive)
17,CN1CC=C2C(C#N)=C(N)C(C#N)(C#N)C(c3cccc(Cl)c3Cl)C2C1 (stereo not given),0% (inactive)
18,CS(=O)(=O)N(CC(=O)Nc1ccc2c(c1)OCO2)Cc1ccc(Cl)cc1,0% (inactive)
19,CCOC(=O)c1cccc(NC(=O)CNS(=O)(=O)c2cccs2)c1,0% (inactive)
20,Cc1ccc(-c2nnc(-c3ccc(Br)cc3)o2)o1,0% (inactive)

# — PubChem BioAssay
